# Reference: PubChem BioAssay (Tox21)
# Inconclusive results are not listed. A number with no mark means an inactive call. Active and inactive are the calls of the source. Calls come from the whole dose curve; as a rule, active = well fitted inhibition curve with a large enough effect in the repeat runs; inconclusive = weak or mixed curves; inactive = flat fitted curve, though single readings scatter.
# Assay: qHTS assay to identify small molecule HDAC inhibitors (AID 1259364); note: nearly all actives have a fitted effect of over 45% in size; for activity change, negative = inhibition: top concentration of the series differs between compounds
# Settings: HCT-116 HDAC-Glo I/II luminescence, 2 h; series mostly up to 92.4 µM; activity change, negative = inhibition: at the top concentration
# Excerpt: U.S. Tox21 Program National Center for Advancing Translational Sciences [NCATS] NIH Chemical Genomics Center [NCGC] U.S. Environmental Protection Agency [EPA] National Institutes of Environmental Health Sciences [NIEHS] National Toxicology Program [NTP] U.S. Food and Drug Administration [FDA] Tox21 Assay Overview: Histone deacetylases (HDACs) are a group of epigenetic enzymes that regulate gene expression by histone deacetylation. HDACs are capable of introducing epigenetic modifications and such aberrations contribute to the onset and progression of several human diseases, thus making HDACs a popular therapeutic target. For identifying endogenous class I/II HDAC inhibitors a homogenous, luminogenic HDAC I/II cell based assay was used to measure the relative activity of class I and II HDACs from cells. Wild type HCT-116 cells were used to screen Tox21 libraries for identifying class I/II HDAC inhibitors.
# Tox21 Assay Protocol Summary: HCT-116 cells were dispensed at 1,500 per well in 5uL of culture medium into white solid bottom 1536-well plates (Greiner Bio-One, Monroe, NC) using a Multidrop Combi (Thermo Scientific, Waltham, MA) dispenser. The assay plates were incubated at 37 C and 5% CO2 for an overnight, and then 23nL of compounds dissolved in DMSO and positive control were transferred using a Pintool station (Wako, San Diego, CA). The assay plates were incubated at 37C and 5% CO2 for 2hr. After compound treatment, 4uL of HDAC-Glo reagent (Promega Corporation, Madison, WI) was added to each well of the assay plates using Flying Reagent Dispenser (FRD, Aurora Discovery, San Diego, CA) and incubated the assay plates at room temperature for 30min. The luminescence signal was quantified using a ViewLux plate reader (Perkin Elmer, Shelton, CT).
# % is set by controls: 0 for no effect and ±100 for the full control effect; potency is the fitted concentration of half-maximal effect.
SMILES,"activity change, negative = inhibition",Potency
CCCCC/C(=C\c1ccccc1)CO,0%,
ON(Cc1ccccc1)Cc1ccccc1,-23.9%,
Fc1ccccc1[C@@H](F)COC1CCC(Nc2ncnc3[nH]ncc23)CC1 (stereo not given in full),-10.3%,
C=CC(=O)NCOCC(C)C,-0.289%,
C[N+](C)(C)CCOC(N)=O,-2.24% [at 42.5 µM],
Cc1ccc(Nc2nccc(N(C)c3ccc4c(C)n(C)nc4c3)n2)cc1S(N)(=O)=O,-1.59% [at 42.5 µM],
CO[C@@]12[C@H](COC(N)=O)C3=C(C(=O)C(C)=C(N)C3=O)N1C[C@@H]1N[C@@H]12,5.21% [at 42.5 µM],
Oc1cc(O)c(Cl)cc1Cl,-11.7%,
CCOC(=O)/C=C/C(=O)O,16.3%,
CCC(Cc1ccccc1)(C(=O)c1ccc(N2CCOCC2)cc1)N(C)C (stereo not given),1.61%,
CCOC(=O)OCC,3.31%,
CC1=CC(O)CC(C)(C)C1 (stereo not given),0.0562%,
COCC(O)CO (stereo not given),1.23%,
CO[C@H]1C=CO[C@@]2(C)Oc3c(C)c(O)c4c(O)c(c5c(c4c3C2=O)=NC2(CCN(CC(C)C)CC2)N=5)NC(=O)/C(C)=C\C=C/[C@H](C)[C@H](O)[C@@H](C)[C@@H](O)[C@@H](C)[C@H](OC(C)=O)[C@@H]1C,-8.37%,
CCOC(=N)CC(=O)OCC,-4.52%,
CC(C)(C)CC(C)(C)c1ccc(OCCO)cc1,-8.7%,
CC(=O)[C@H]1CC[C@H]2[C@@H]3C[C@H](C)C4=CC(=O)CC[C@]4(C)[C@H]3[C@@H](O)C[C@]12C,1.08% [at 42.5 µM],
CCCCN(CCCC)C(=S)SSC(=S)N(CCCC)CCCC,-13.7%,
CN1CCN(c2c(F)cc3c(=O)c(C(=O)O)cn4c3c2OCN4C)CC1,8.76% [at 19 µM],
O=C1OCCN1/N=C/c1ccc([N+](=O)[O-])o1,0.921% [at 42.5 µM],

SMILES,"activity change, negative = inhibition",Potency
CNC(=O)N(c1ccccc1)c1ccccc1,4.65%,
CCNC(=O)N1CCN(CCCC(c2ccc(F)cc2)c2ccc(F)cc2)CC1,13.7% [at 42.5 µM],
CCN(CC)CCNC(=O)c1ccc(NC(C)=O)cc1,-1.83% [at 42.5 µM],
CCCCOC(=O)CCS,1.24%,
CCCCCCCC/C=C\CCCCCCCC(=O)OC,-2.18%,
Oc1ccc(Nc2ccccc2)cc1,-16.6%,
Cc1ccnc2ccccc12,-0.753%,
CN1CCN(CCCN2c3ccccc3Sc3ccc(S(=O)(=O)N(C)C)cc32)CC1,-0.0222% [at 42.5 µM],
O=C(CCCCCCCCC#CI)Oc1ccccc1,5.12% [at 42.5 µM],
CSc1ccc(Oc2ccc(S(N)(=O)=O)cc2CN(C)C)cc1C,0.785%,
CCCCCCCCCCCC(=O)[O][Sn]([CH2]CCC)([CH2]CCC)[O]C(=O)CCCCCCCCCCC,-5.38% [at 42.5 µM],
N#C[C@@H]1C[C@@H]2C[C@@H]2N1C(=O)[C@@H](N)C12CC3CC(CC(O)(C3)C1)C2,-1.94% [at 42.5 µM],
O=C(N[C@@H](c1ccccc1)[C@@H]1CCCCN1)c1cccc(C(F)(F)F)c1Cl,0.0727%,
Cc1oc(C)c(C(=O)Nc2ccccc2)c1C,,27.3 µM (active)
CN1CCCN=C1/C=C/c1cccs1,0.483% [at 42.5 µM],
CCc1cccc(N(C)C(N)=Nc2cccc3ccccc23)c1,6.07% [at 42.5 µM],
CCCCN(CCCC)CCCOC(=O)c1ccc(N)cc1,7.73% [at 42.5 µM],
Brc1cc(-c2ccc(Br)c(Br)c2Br)cc(Br)c1Br,3.92% [at 42.5 µM],
O=C(O)c1cccc(O)c1,-4.9%,
C=CC(C)=CCC=C(C)C,-1.98%,
